The values below come from paper PMC7862700, “An all-to-all approach to the identification of sequence-specific readers for epigenetic DNA modifications on cytosine”.

Holding throughout (assay): DAPPL (digital affinity profiling via proximity ligation, sequencing); 10 mM Tris-HCl pH 7.5, 50 mM NaCl, 1 mM DTT, 4% glycerol, room temperature, 30 min; GST-TFs on glutathione beads, 16-mer random dsDNA library, 0.1% formaldehyde crosslink after washing; high values mean tight binding
One test addresses T1, FEV (Homo sapiens, UniProt Q99581 1-238).
T1 sequence: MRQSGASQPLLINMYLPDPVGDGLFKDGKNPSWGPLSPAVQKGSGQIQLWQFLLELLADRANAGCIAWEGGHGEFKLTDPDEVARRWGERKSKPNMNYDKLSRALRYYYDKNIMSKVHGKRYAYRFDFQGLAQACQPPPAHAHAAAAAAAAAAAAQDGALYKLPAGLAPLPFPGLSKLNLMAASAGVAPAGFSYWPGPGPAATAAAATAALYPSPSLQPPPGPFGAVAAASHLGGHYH
The note with it: protein: recombinant; tags: N-terminal GST; dsDNA, one strand shown. An outline of the steps:
(§1)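 Binding signal is given per hexamer as its read frequency for a factor divided by its frequency in the tag-only sample. GST-fused human transcription factors were expressed in yeast, captured on glutathione beads, barcoded with DNA and pooled with that sample, then incubated with 200 nmole of a 16-mer random double-stranded DNA library in Tris/NaCl/DTT/glycerol buffer for 30 min at room temperature. The pools were then washed, crosslinked, proximity-ligated, amplified by PCR and sequenced on an Illumina NextSeq500.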

The target of a further test is ETV5 (Homo sapiens, UniProt P41161 1-510). As to conditions: protein: recombinant; tags: N-terminal GST; dsDNA, one strand shown. The method, boiled down:
as §1

Another test addresses HSF1 (Homo sapiens, UniProt Q00613 1-529). As to conditions: protein: recombinant; tags: N-terminal GST; chain copies: 3; dsDNA, one strand shown. The method, boiled down:
as §1

Another test has as its target T2, SPIC (Homo sapiens, UniProt Q8N5J4 1-248).
T2 sequence: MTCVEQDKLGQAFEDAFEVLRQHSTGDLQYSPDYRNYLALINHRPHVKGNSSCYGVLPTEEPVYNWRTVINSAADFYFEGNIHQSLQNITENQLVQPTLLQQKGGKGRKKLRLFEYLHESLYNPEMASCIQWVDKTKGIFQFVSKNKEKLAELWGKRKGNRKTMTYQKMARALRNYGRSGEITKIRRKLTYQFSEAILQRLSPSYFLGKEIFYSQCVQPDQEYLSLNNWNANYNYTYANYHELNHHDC
The note with it: protein: recombinant; tags: N-terminal GST; dsDNA, one strand shown. The method, boiled down:
as §1

The next test concerns the target ELF4 (Homo sapiens, UniProt Q99607 1-663). As to conditions: protein: recombinant; tags: N-terminal GST; dsDNA, one strand shown. The method, boiled down: as §1
The target of the next test is T3, ELK4 (Homo sapiens, UniProt P28324-2 1-405).
T3 sequence: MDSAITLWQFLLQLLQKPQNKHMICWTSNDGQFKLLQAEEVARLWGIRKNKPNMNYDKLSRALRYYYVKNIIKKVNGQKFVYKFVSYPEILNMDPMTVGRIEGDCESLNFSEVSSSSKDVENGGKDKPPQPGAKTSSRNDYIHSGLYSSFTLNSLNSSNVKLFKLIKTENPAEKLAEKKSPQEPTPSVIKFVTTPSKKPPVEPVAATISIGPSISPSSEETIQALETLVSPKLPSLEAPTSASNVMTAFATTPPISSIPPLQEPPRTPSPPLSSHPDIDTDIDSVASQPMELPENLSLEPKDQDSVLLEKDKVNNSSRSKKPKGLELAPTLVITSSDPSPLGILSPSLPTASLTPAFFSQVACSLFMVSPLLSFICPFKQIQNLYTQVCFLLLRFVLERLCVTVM
As to conditions: protein: recombinant; tags: N-terminal GST; dsDNA, one strand shown. The method, boiled down: as §1

The next test concerns the target T4, ETV2 (Homo sapiens, UniProt O00321 1-342).
T4 sequence: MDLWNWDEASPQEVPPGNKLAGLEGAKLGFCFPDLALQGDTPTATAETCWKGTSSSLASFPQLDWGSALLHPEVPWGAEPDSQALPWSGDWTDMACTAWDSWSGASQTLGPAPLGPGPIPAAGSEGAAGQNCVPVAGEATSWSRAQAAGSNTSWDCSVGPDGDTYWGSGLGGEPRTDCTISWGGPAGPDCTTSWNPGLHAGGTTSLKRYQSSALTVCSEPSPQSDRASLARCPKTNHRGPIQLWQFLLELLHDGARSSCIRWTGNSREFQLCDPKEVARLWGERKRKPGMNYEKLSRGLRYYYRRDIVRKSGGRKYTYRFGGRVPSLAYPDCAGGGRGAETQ
The note with it: protein: recombinant; tags: N-terminal GST; dsDNA, one strand shown. An outline of the steps:
as §1

Another test has as its target T5, ELF3 (Homo sapiens, UniProt P78545 1-371).
T5 sequence: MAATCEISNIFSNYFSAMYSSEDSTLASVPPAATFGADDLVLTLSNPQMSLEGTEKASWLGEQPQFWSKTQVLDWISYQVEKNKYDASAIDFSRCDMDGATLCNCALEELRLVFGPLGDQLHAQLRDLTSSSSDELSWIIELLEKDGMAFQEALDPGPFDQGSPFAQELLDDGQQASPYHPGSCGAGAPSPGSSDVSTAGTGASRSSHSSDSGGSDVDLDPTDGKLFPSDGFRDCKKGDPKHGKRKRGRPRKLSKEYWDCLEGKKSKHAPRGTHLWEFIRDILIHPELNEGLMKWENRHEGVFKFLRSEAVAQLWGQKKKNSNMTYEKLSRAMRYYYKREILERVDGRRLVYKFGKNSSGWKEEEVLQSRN
As to conditions: protein: recombinant; tags: N-terminal GST; dsDNA, one strand shown. An outline of the steps:
as §1

The target of another test is CRX (Homo sapiens, UniProt O43186 1-299). As to conditions: protein: recombinant; tags: N-terminal GST; dsDNA, one strand shown. An outline of the steps:
as §1

The next test concerns the target ETV1 (Homo sapiens, UniProt P50549 1-477). As to conditions: protein: recombinant; tags: N-terminal GST; dsDNA, one strand shown. An outline of the steps: as §1
Another test deals with T6, ERF (Homo sapiens, UniProt P50548 1-548).
T6 sequence: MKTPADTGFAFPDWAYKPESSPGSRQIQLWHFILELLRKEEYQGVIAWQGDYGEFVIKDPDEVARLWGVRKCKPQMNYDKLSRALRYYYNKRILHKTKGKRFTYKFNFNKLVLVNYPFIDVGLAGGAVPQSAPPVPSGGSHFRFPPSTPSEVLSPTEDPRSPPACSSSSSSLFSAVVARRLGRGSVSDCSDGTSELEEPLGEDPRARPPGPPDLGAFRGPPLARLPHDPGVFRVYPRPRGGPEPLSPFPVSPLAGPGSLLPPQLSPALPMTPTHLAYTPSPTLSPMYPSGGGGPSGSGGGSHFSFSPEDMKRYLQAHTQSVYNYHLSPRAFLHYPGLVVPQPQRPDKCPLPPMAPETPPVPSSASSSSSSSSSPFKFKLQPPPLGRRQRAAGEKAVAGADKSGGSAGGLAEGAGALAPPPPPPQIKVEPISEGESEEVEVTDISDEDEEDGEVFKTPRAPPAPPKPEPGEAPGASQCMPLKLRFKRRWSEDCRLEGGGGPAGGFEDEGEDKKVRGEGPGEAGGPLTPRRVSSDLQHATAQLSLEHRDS
The note with it: protein: recombinant; tags: N-terminal GST; dsDNA, one strand shown. An outline of the steps:
as §1

Another test has as its target T7, ETV3L (Homo sapiens, UniProt Q6ZN32 1-361).
T7 sequence: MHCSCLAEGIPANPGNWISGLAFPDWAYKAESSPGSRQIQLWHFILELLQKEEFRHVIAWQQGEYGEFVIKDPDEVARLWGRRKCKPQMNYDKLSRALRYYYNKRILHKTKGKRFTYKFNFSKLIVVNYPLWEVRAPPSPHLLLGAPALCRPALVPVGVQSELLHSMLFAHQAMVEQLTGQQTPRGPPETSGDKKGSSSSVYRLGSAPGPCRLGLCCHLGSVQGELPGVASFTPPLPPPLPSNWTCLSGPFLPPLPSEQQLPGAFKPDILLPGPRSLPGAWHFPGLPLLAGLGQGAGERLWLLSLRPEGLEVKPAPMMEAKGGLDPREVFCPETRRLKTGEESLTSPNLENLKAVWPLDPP
The note with it: protein: recombinant; tags: N-terminal GST; dsDNA, one strand shown. An outline of the steps:
as §1

Another test has as its target T8, ETS2 (Homo sapiens, UniProt P15036 1-469).
T8 sequence: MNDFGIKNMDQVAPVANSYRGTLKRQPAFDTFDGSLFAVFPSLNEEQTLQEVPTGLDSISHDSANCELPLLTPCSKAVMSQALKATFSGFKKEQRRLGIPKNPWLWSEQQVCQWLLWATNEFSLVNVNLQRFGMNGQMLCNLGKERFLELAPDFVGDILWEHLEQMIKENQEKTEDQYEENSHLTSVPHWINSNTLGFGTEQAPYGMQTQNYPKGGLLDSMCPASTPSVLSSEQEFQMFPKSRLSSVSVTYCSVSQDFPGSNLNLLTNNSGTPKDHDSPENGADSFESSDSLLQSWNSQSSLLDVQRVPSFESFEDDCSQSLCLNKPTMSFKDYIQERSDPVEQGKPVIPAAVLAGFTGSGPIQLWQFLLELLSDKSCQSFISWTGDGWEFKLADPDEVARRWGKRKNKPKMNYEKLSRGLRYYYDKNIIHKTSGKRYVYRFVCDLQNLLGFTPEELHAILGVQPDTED
The note with it: protein: recombinant; tags: N-terminal GST; dsDNA, one strand shown. The method, boiled down:
as §1

A further test concerns the target T9, SPDEF (Homo sapiens, UniProt O95238 1-335).
T9 sequence: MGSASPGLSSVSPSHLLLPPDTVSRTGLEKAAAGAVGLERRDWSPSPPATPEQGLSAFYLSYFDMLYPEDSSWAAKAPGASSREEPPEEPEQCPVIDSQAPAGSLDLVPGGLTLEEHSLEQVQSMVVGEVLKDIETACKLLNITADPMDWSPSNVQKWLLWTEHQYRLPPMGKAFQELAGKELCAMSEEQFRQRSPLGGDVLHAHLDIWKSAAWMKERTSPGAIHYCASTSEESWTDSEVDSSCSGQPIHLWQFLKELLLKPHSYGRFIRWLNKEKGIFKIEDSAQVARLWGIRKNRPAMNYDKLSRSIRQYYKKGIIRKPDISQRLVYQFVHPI
As to conditions: protein: recombinant; tags: N-terminal GST; dsDNA, one strand shown. The method, boiled down:
as §1

The next test addresses T10, ETV7 (Homo sapiens, UniProt Q9Y603 1-341).
T10 sequence: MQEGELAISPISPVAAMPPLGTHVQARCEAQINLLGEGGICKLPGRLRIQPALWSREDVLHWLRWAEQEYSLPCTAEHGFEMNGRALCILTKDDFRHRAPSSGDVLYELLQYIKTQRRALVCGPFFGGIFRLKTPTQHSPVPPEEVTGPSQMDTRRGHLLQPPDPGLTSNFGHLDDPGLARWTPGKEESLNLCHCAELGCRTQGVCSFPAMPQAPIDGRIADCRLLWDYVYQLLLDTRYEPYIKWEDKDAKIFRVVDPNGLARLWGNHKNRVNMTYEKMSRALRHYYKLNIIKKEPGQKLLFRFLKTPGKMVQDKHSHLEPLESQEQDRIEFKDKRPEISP
As to conditions: protein: recombinant; tags: N-terminal GST; dsDNA, one strand shown. The method, boiled down: as §1

For the next test, the target named is T11, ELF5 (Homo sapiens, UniProt Q9UKW6-2 1-255).
T11 sequence: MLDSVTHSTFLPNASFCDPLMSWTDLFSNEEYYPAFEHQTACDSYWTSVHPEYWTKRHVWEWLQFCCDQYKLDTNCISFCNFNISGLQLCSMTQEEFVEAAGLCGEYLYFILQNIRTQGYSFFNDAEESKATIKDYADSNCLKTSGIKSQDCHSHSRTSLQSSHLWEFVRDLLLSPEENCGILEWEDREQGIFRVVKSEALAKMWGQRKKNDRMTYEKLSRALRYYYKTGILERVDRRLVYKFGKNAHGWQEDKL
The note with it: protein: recombinant; tags: N-terminal GST; dsDNA, one strand shown. An outline of the steps:
as §1

Another test addresses T12, ETV3 (Homo sapiens, UniProt P41162-2 1-143).
T12 sequence: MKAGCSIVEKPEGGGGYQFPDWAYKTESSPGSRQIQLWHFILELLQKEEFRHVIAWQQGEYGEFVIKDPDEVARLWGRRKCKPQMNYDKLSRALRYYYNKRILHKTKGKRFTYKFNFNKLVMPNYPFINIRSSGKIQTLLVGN
As to conditions: protein: recombinant; tags: N-terminal GST; dsDNA, one strand shown. The method, boiled down:
as §1

In the next test the target is ETV6 (Homo sapiens, UniProt P41212 1-452). As to conditions: protein: recombinant; tags: N-terminal GST; dsDNA, one strand shown. An outline of the steps: as §1
Sequence of ETV6 (P41212 whole entry): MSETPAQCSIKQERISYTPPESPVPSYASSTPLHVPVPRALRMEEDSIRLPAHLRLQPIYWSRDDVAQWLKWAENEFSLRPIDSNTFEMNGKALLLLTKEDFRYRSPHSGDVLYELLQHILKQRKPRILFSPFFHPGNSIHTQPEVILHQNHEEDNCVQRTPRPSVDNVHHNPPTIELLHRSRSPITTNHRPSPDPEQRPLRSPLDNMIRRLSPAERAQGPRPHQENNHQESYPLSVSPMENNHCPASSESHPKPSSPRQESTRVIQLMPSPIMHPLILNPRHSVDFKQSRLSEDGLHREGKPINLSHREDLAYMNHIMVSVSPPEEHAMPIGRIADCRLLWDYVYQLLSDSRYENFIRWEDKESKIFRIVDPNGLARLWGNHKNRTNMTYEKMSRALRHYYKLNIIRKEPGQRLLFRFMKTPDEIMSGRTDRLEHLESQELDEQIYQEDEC

Sequence of ETV1 (P50549 whole entry): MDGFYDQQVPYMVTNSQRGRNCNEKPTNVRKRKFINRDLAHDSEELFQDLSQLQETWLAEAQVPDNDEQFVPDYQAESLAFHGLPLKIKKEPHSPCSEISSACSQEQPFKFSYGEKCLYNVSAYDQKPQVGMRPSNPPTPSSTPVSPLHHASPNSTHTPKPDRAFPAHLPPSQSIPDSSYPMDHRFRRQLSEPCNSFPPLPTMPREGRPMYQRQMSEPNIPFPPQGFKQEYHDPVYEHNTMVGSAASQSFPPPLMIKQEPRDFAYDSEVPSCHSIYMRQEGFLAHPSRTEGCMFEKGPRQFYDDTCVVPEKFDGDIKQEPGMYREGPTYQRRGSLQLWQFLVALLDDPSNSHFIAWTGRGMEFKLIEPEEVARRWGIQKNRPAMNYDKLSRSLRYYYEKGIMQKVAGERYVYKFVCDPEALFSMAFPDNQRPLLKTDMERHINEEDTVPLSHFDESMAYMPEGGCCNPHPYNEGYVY
Sequence of ETV5 (P41161 whole entry): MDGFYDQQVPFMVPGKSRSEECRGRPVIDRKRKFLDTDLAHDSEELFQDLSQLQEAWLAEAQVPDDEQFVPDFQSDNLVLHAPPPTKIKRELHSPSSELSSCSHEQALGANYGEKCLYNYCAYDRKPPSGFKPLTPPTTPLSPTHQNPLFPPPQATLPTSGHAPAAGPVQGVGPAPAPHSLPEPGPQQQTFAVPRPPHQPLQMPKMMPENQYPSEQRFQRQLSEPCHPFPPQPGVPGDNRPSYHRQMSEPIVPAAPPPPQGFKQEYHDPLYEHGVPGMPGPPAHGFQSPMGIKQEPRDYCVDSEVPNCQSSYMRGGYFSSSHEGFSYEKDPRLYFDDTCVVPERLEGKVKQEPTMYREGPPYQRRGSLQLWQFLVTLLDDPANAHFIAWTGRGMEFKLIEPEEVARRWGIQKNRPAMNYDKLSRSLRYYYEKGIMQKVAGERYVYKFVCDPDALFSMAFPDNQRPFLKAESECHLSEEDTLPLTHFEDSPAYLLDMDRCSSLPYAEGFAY
Sequence of CRX (O43186 whole entry): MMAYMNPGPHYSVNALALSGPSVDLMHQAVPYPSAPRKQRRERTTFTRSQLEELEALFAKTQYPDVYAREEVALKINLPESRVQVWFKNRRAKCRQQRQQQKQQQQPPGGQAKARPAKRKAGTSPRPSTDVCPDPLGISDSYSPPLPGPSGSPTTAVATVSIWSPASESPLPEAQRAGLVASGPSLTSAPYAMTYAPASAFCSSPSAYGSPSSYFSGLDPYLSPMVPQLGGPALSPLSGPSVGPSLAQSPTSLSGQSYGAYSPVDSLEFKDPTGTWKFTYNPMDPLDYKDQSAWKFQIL
Sequence of HSF1 (Q00613 whole entry): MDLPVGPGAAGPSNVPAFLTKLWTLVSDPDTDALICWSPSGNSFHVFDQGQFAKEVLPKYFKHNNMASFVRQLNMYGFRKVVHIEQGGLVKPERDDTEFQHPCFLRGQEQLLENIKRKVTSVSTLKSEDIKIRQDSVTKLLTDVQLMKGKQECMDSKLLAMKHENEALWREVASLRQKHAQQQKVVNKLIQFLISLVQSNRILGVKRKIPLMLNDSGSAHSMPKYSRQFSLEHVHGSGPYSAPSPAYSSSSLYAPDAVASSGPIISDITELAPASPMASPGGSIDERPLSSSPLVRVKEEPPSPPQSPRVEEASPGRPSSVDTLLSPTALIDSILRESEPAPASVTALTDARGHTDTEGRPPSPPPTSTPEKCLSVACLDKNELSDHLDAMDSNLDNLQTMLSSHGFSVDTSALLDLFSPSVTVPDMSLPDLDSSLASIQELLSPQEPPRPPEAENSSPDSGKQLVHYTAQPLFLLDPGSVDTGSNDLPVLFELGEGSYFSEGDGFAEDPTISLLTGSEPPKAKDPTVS
Sequence of ELF4 (Q99607 whole entry): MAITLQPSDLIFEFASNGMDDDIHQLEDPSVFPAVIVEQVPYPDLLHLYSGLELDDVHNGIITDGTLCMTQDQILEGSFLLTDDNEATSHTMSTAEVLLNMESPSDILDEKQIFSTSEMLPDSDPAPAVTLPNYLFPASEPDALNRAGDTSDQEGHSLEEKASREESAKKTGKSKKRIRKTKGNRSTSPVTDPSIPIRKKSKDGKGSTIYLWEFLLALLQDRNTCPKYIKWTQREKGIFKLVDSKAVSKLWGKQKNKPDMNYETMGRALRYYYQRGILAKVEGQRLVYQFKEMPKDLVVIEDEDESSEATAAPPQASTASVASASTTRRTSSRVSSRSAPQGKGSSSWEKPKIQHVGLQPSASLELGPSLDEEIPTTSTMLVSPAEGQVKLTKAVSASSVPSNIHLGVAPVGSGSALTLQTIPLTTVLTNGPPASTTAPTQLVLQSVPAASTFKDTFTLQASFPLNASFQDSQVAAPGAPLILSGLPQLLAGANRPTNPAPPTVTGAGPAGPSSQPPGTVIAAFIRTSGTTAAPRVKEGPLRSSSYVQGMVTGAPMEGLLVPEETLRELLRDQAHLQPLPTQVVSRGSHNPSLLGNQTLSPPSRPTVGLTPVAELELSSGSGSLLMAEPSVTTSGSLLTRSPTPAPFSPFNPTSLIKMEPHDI

For the sequence ACTTAT, the binding signal with FEV is 1.34 fold enrichment (6-mer frequency, TF over GST control); with ETV5, 1.32 fold enrichment (6-mer frequency, TF over GST control); in the test with HSF1, 1.73 fold enrichment (6-mer frequency, TF over GST control); with SPIC, 1.5 fold enrichment (6-mer frequency, TF over GST control); with ELF4, 1.35 fold enrichment (6-mer frequency, TF over GST control); in the test with ELK4 it was 1.53 fold enrichment (6-mer frequency, TF over GST control). For the same sequence, the binding signal with ETV2 is 1.35 fold enrichment (6-mer frequency, TF over GST control); with ELF3, 1.27 fold enrichment (6-mer frequency, TF over GST control); with CRX, 2.2 fold enrichment (6-mer frequency, TF over GST control); in the test with ETV1 it was 1.42 fold enrichment (6-mer frequency, TF over GST control); in the test with ERF, 1.39 fold enrichment (6-mer frequency, TF over GST control); in the test with ETV3L, 1.34 fold enrichment (6-mer frequency, TF over GST control). The binding signal with ETS2 is 1.36 fold enrichment (6-mer frequency, TF over GST control); in the test with SPDEF, 1.4 fold enrichment (6-mer frequency, TF over GST control); with ETV7 it was 1.21 fold enrichment (6-mer frequency, TF over GST control); in the test with ELF5 it was 1.38 fold enrichment (6-mer frequency, TF over GST control); with ETV3 it was 1.35 fold enrichment (6-mer frequency, TF over GST control); with ETV6, 1.27 fold enrichment (6-mer frequency, TF over GST control).
